Reference: PubChem BioAssay AID1851 (National Center for Advancing Translational Sciences (NCATS), 2009)
About 5,700 (36%) of roughly 16,000 compounds were called active. About 24% were inconclusive and are not listed. The list shows a part of the results. A number with no mark means an inactive call. Calls come from the whole dose curve; as a rule, active = well fitted curve in the direction sought with a large enough effect; inconclusive = small, poorly fitted or top-dose-only effect, or effect the other way; inactive = no such curve, though single readings can be large or run the other way.

target: Cytochrome P450 1A2 (Homo sapiens) (UniProt P05177); experiment: Cytochrome panel assay with activity outcomes; conditions: recombinant CYP, pro-luciferin dealkylation, luminescence, p450-cyp1a2; series mostly up to 57.1 µM; activity, negative = inhibition: at the top concentration
Sequence (P05177 whole entry, looked up): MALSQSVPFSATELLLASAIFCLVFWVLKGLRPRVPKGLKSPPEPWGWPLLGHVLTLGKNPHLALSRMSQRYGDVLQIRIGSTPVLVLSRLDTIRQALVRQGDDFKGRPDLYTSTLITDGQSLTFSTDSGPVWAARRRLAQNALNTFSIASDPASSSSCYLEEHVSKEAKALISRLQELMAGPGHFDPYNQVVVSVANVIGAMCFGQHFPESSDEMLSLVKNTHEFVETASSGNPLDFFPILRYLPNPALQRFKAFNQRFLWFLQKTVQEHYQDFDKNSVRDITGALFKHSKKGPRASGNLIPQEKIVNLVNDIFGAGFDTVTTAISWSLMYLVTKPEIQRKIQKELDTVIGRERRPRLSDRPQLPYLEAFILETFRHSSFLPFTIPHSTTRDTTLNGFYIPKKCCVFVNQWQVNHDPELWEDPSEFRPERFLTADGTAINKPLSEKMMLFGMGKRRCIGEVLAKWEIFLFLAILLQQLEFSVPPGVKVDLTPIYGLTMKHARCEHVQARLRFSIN
% is set by controls: 0 for no effect and ±100 for the full control effect.

SMILES | activity, negative = inhibition | AC50
O=C(N/N=C/c1ccc([N+](=O)[O-])o1)c1cc(-c2ccncc2)nc2ccccc12 |  | 15.8 µM (active)
O=C1C=C(NCCN2CCOCC2)CC(c2ccccc2)C1 (centres undefined) | -25.1% | 
S=c1c2[nH]cnc2ncn1CCSc1ncnc2nc[nH]c12 | -16.9% [at 11.4 µM] | 
COC(=O)N1CCC2(CCCN(C(=O)Nc3ccccc3)C2)CC1 | 3.75% | 
O=C(O)C/C(=C\c1ccccc1)C(=O)O | -13% [at 11.4 µM] | 
CN1CCN(CCCN)CC1 | -19.9% [at 11.4 µM] | 
COc1ccc(OC)c(NC(=O)[C@H]2CC=CC[C@H]2C(=O)O)c1 | -20.7% | 
COc1ccc(CNc2ccnc(-c3ccccc3C(F)(F)F)n2)c(OC)c1 |  | 15.8 µM (active)
Cc1cnc(CNc2ccnc(-c3ccccc3Cl)n2)cn1 |  | 12.6 µM (active)
O=C(NCCCN1CCC(Cc2ccccc2)CC1)C1CCN(S(=O)(=O)N2CCOCC2)CC1 | -11.5% | 
COc1ccc(C(=O)OC(C)CN2CCN(C)CC2)cc1OC (centres undefined) | -9.56% | 
O=C(c1ccc(Oc2ccc(C(F)(F)F)cn2)cc1)N1CCN(c2ccccc2)CC1 | -23.5% | 
CC(C)=NOCc1ccc(-c2cc(-c3ccccc3)no2)cc1 | -4.03% [at 11.4 µM] | 
Cc1cnc(CNc2cc(-c3ccccc3Cl)ncn2)cn1 |  | 15.8 µM (active)
C/C(=C(/CCO)SSC[C@@H]1CCCO1)N(C=O)Cc1cnc(C)nc1N | -10.8% [at 25.6 µM] | 
CC1(C)O[C@H]2[C@@H](c3[nH]nc4c(=O)[nH]c(=O)[nH]c34)OC[C@H]2O1 | -11.5% [at 11.4 µM] | 
O=C(O)CCCCCCCC(=O)O | -15.8% | 
O=C(COc1ccccc1Cl)Nc1cc(Cl)ccc1Oc1ccccc1 |  | 2.51 µM (active)
COc1ccccc1-c1cncnc1NCc1cccnc1 |  | 6.31 µM (active)
O=C1[C@@H]2[C@@H]3C=C[C@H]([C@@H]2C(=O)N1CN1CCSCC1)[C@@H]1[C@@H]2C(=O)N(CN4CCSCC4)C(=O)[C@@H]2[C@H]31 | -13.4% [at 11.4 µM] | 
CCc1ccccc1OC[C@@H](O)CN[C@H]1CCCc2ccccc21 |  | 12.6 µM (active)
O=S(=O)(O)c1ccc(N=Nc2ccccc2)cc1 | -5.18% [at 11.4 µM] | 

SMILES | activity, negative = inhibition | AC50
O=C(OC(C(=O)NC1CCCC1)c1ccncc1)C1=Cc2ccccc2OC1 (centres undefined) |  | 11.2 µM (active)
CCCc1cc(=O)oc2cc(OCC(=O)N3CCc4ccccc43)ccc12 | -18.1% | 
CCOc1nc(NCCN2CCOCC2)nc(Nc2ccc(C)cc2)n1 | -28% | 
c1csc(CNc2ccnc(-c3ccc4c(c3)OCO4)n2)c1 |  | 0.316 µM (active)
CCc1ccc2c(c1)c(N=NC1=NC(=O)CS1)c(O)n2CC |  | 1.41 µM (active)
Cn1cc(/C=N/n2cnc3sc4c(c3c2=O)CCCC4)c2ccccc21 |  | 14.1 µM (active)
Oc1ccccc1C1Nc2cccc3cccc(c23)N1 |  | 1 µM (active)
Cc1ccc(OCC(=O)NNC(=O)CCc2ccccc2)cc1 | -15.2% | 
COc1ccc(NC(=O)OC(C)C)cc1 |  | 11.2 µM (active)
NC(=NCc1ccc(Cl)c(Cl)c1)NC(=O)c1nc(Cl)c(N)nc1N |  | 10 µM (active)
C=CCSc1nc2ccccc2n1C(=O)/C=C/c1cc(OC)c(OC)c(OC)c1 |  | 7.08 µM (active)
CC(C)(C)N1C(=O)[C@H]2[C@H]3[C@H](O)[C@H](O)C/C(=N/OC[C@@H](O)COCc4ccco4)[C@H]3CC[C@@H]2C1=O | -7.06% [at 11.4 µM] | 
COC(=O)c1cccc(NC(=O)Nc2ccc(Cl)c(Cl)c2)c1 |  | 8.91 µM (active)
NC(=O)NC(=O)[C@H]1CCCC[C@@H]1C(=O)O | -6.09% [at 11.4 µM] | 
O=[N+]([O-])/C=C\c1cc2ccccc2[nH]1 |  | 1.26 µM (active)
Cc1nc(-c2c(C(F)(F)F)noc2-c2ccc(O)cc2O)cs1 |  | 12.6 µM (active)
Cc1ccc(Sc2nc(C)cc(C)c2S(C)(=O)=O)cc1 |  | 10 µM (active)
COc1ncc2nc(-c3cc(F)cc(F)c3)c(=O)n(C3CC3)c2n1 |  | 1.58 µM (active)
O=C(O)CCSCc1ccccc1 | -20.7% [at 11.4 µM] | 
Cc1ccc(CNC(=O)Cc2csc(Nc3nc(=S)[nH]c4ccccc34)n2)cc1 |  | 3.16 µM (active)
COc1ncc2ncc(=O)n(C)c2n1 |  | 12.6 µM (active)
C=CC[C@@H]1C=C[C@@H](O/N=C\c2ccc(C(=O)N3[C@H](c4ccc(C)cc4)[C@@H](C)CC[C@H]3C(=O)OC)cc2)[C@@H](CO)O1 | -12.6% [at 11.4 µM] | 
